Assay results reported in patent US20030180744, “High affinity oligonucleotide ligands to growth factors” (GILEAD SCIENCES, INC., published 2003).

Experiments:
Test in all cases: filter; Kd target / Kd hKGF
[1] = target: bFGF (Homo sapiens, UniProt P09038 P09038:143-288); settings: tags: R&D Systems; pseudoknot; ssRNA; 2'-F pyrimidines
[2] = target: aFGF (Homo sapiens, UniProt P05230 P05230:16-155); settings: tags: R&D Systems; pseudoknot; ssRNA; 2'-F pyrimidines
[3] = target: T1, KGF (rat) (Rattus norvegicus, UniProt Q02195 Q02195:32-194); settings: tags: QED Advanced Research Technologies; pseudoknot; ssRNA; 2'-F pyrimidines
T1 sequence: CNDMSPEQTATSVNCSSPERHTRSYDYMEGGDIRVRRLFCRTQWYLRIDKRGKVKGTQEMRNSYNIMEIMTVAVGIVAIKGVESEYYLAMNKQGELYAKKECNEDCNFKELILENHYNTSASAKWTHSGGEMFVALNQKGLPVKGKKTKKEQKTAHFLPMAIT

Chain of bFGF (P09038 143-288, one chain of several): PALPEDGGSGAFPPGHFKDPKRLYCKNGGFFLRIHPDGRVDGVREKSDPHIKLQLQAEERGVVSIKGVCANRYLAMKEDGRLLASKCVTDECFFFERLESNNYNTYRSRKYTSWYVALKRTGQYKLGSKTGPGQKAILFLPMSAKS
Chain of aFGF (P05230 16-155, one chain of several): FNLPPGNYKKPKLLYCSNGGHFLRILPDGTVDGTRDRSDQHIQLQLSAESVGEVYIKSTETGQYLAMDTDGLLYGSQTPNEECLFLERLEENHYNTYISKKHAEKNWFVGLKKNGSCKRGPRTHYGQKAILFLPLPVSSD

GGGAGGACGAUGCGGUGGUCUCCCAAUUCUAAACUUUCUCCAUCGUAUCUGGGCCAGACGACUCGCCCGA
binding signal [1]: 1070 | binding signal [2]: 38600 | binding signal [3]: 1250
